High-throughput results: PubChem BioAssay, National Center for Advancing Translational Sciences (NCATS)
DT40 TDP1 no CPT = qHTS for Inhibitors of human tyrosyl-DNA phosphodiesterase 1 (TDP1): qHTS in cells in absence of CPT; DT40 Tdp1-/- hTDP1 cells, no CPT, ATP luminescence, 48 h; Potency, µM (titrated, usually from 46.2 µM), for inactives: top-dose activity change, negative = growth inhibition, actives largely listed as inhibitors; 420,000 tested, 15% active; further: nearly all actives have a fitted effect of over 55% in size
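Cells were dispensed at 400 per well, compounds added by pin tool, plates incubated ≥48 hr at 37 °C, then CellTiter-Glo added for 30 min at room temperature before luminescence reading. Line: DT40 Tdp1-/- complemented with hTDP1; camptothecin omitted.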
HT1080 IDH1KD tx = toxicity to HT-1080 IDH1 knockdown cells (counter line); HT-1080 IDH1 knockdown viability, ATP luminescence, 48 h; AID 686971; Potency, µM (series often up to 46.1 µM), without a hit: at the top dose activity, negative = toxicity, hits mostly cytotoxic; 360,000 tested, 2% active;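 further: 0% = DMSO wells and -100% = cell-free medium wells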
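Cytotoxicity counter-line: IDH1KD HT-1080, 48 h, CellTiter-Glo. Curves classed by r2, magnitude and activity.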
KB-3-1 cytotox = KB-3-1 parental cell cytotoxicity. KB-3-1 viability, CellTiter-Glo ATP luminescence, 72 h. Potency, µM (series often up to 46.1 µM), hits mostly cytotoxic. 400,000 tested, 1.4% active. AID 1347075; further: nearly all actives have a fitted effect of over 60% in size
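Luminescent ATP read-out (CellTiter-Glo) measures survival of drug-naive KB-3-1 cells after 72 h compound exposure at 37 °C. Titration series was screened from lowest to highest concentration, with DMSO vehicle plates as background controls.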
HT1080-NT tox = kills 2HG-producing HT-1080-NT fibrosarcoma cells; AID 686970; Potency, µM (highest dose often 46.1 µM), for inactives: at the highest dose activity, negative = less viability, usual class: cytotoxic; 360,000 tested, 1.6% active; HT-1080-NT fibrosarcoma viability, CellTiter-Glo ATP luminescence, 48 h;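 further: NT is the 2HG producing partner of a matched IDH1 knockdown line; 0% = DMSO-treated cells and -100% = media-only wells without cells; nearly all actives have a fitted effect of over 55% in size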
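750 cells/well, RPMI + 5% FBS; 2 h settle, compound pin-transfer, 48 h at 37 degrees C. CellTiter-Glo 10 min RT, luminescence. Normalized to DMSO and media-only wells.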
KB-V1 cytotox = kills drug-selected multidrug resistant KB-V1 cells; AID 1347076; Potency, µM (top dose mostly 46.1 µM), actives largely listed as cytotoxic; KB-V1 MDR cells viability, CellTiter-Glo, 72 h; 400,000 tested, 3.4% active; further: nearly all actives have a fitted effect of over 60% in size
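Cytotoxicity via CellTiter-Glo luminescence after 72 h compound exposure at 37 degrees C. Cells: drug-selected KB-V1 line, DMEM phenol-red free plus 10% FBS. Compounds tested at multiple concentrations; normalized data fitted to concentration-effect curves.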
DT40 TDP1 CPT = growth inhibition of DT40 Tdp1-/-;hTDP1 cells with camptothecin (screen for TDP1 inhibitors); chicken DT40 Tdp1-/-;hTDP1 cells + 20 nM CPT, ATP luminescence, 48 h; Potency, µM (doses to about 46.2 µM), for the others: at the highest dose activity change, negative = growth inhibition, actives largely listed as inhibitors; 420,000 tested, 12% active; further: nearly all actives have a fitted effect of over 55% in size
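Cell growth measured by CellTiter-Glo luminescence after a minimum 48 h, 37 C compound exposure with 20 nM CPT in Tdp1-knockout DT40 cells stably expressing hTDP1, seeded 400/well; qHTS titration format.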
* = called active by the depositor; ! = a repeat was not active. The list is not random: actives were taken first. Their share in the collection is about 19%. The call rests on the fitted dose curve; in most records, active means well fitted curve in the direction sought with a large enough effect; inconclusive means small, poorly fitted or top-dose-only effect, or another doubt; inactive means no such curve, though single readings can be large; an effect the other way counts as inactive or inconclusive. Unless noted, on the % scale 0 is the no-effect control and ±100 the full control effect; potency means the concentration at half of the fitted maximal effect.

Results for COc1ccc(-c2cc(=O)oc3cc(OCC(=O)N4CCOCC4)ccc23)cc1 ?
DT40 TDP1 no CPT: -1%; HT1080 IDH1KD tx: 5%; KB-3-1 cytotox: inactive; HT1080-NT tox: 0%; KB-V1 cytotox: inconclusive; DT40 TDP1 CPT: 8%

What do the screens show for `CC1CSc2n(-c3cccc(C(F)(F)F)c3)cc(-c3ccccc3)[n+]21` (centres undefined)?
DT40 TDP1 no CPT: 16µM*; HT1080 IDH1KD tx: -1%; KB-3-1 cytotox: inconclusive; HT1080-NT tox: -1%; KB-V1 cytotox: inactive; DT40 TDP1 CPT: inconclusive

Results for CCOC(=O)C1=CCC(c2ccc(C)cc2)N(S(=O)(=O)c2ccc(C)cc2)C1 (centres undefined) ?
DT40 TDP1 no CPT: 18µM*; HT1080 IDH1KD tx: -25%; KB-3-1 cytotox: inconclusive; HT1080-NT tox: -6%; KB-V1 cytotox: inactive; DT40 TDP1 CPT: 23µM*

How did O=C(C1CC1)N1CCC(c2nc(-c3ccc(S(=O)(=O)NCC4CCCO4)cc3)no2)CC1 (centres undefined) do in these assays?
DT40 TDP1 no CPT: 14µM*; HT1080 IDH1KD tx: -26%; KB-3-1 cytotox: inconclusive; HT1080-NT tox: inconclusive; KB-V1 cytotox: inconclusive; DT40 TDP1 CPT: 13µM*

Results for C[C@@H]1CN([C@H](C)CO)C(=O)CCCn2cc(nn2)CO[C@H]1CN(C)C(=O)Nc1ccc(C(C)(C)C)cc1 ?
DT40 TDP1 no CPT: -6%; HT1080 IDH1KD tx: 1%; KB-3-1 cytotox: inactive; HT1080-NT tox: 3%; KB-V1 cytotox: inactive; DT40 TDP1 CPT: -22%

What do the screens show for `COc1ccc(-c2cc(C(=O)Nc3c(C)nn(Cc4ccccc4C)c3C)no2)cc1`?
DT40 TDP1 no CPT: -30%; KB-3-1 cytotox: inactive; KB-V1 cytotox: inactive; DT40 TDP1 CPT: -2%

Results for COc1ccc(-c2noc(N3CCC(C(=O)Nc4cccc(OC)c4)CC3)n2)cc1 ?
DT40 TDP1 no CPT: inconclusive; HT1080 IDH1KD tx: -18%; KB-3-1 cytotox: inconclusive; HT1080-NT tox: -6%; KB-V1 cytotox: inactive; DT40 TDP1 CPT: 18µM*

What do the screens show for `CCc1ccccc1NC(=O)CN1C(=O)c2ccccc2S1(=O)=O`?
DT40 TDP1 no CPT: 9%; HT1080 IDH1KD tx: 2%; KB-3-1 cytotox: inactive; HT1080-NT tox: 12%; KB-V1 cytotox: inactive; DT40 TDP1 CPT: 4%

How did CCOc1ccc(-n2c(-c3ccc(Br)cc3)c[n+]3c2CCCCC3)cc1 do in these assays?
DT40 TDP1 no CPT: 0.37µM*; HT1080 IDH1KD tx: inconclusive; KB-3-1 cytotox: inconclusive; HT1080-NT tox: 8.2µM*; KB-V1 cytotox: inactive; DT40 TDP1 CPT: 4.6µM*

How did Cc1ccc(S(=O)(=O)N2C[C@H]3C(=O)C[C@@H](c4ccc(Cl)cc4)N(S(=O)(=O)c4ccc(C)cc4)[C@H]3C[C@H]2c2ccccc2)cc1 do in these assays?
DT40 TDP1 no CPT: 0%; HT1080 IDH1KD tx: 30%; KB-3-1 cytotox: inactive; HT1080-NT tox: 24%; KB-V1 cytotox: inconclusive; DT40 TDP1 CPT: -4%

What do the screens show for `Cn1c(C(O)C(O)c2ccccc2)nc2ccccc21` (centres undefined)?
DT40 TDP1 no CPT: -27%; HT1080 IDH1KD tx: -2%; KB-3-1 cytotox: inactive; HT1080-NT tox: 2%; KB-V1 cytotox: inconclusive; DT40 TDP1 CPT: 0%

What do the screens show for `O=C(CCNC(=O)OCC1c2ccccc2-c2ccccc21)NOCc1ccccc1`?
DT40 TDP1 no CPT: 4.1µM*; HT1080 IDH1KD tx: 4%; KB-3-1 cytotox: inactive; HT1080-NT tox: 0%; KB-V1 cytotox: inactive; DT40 TDP1 CPT: 3.3µM*

What do the screens show for `CC(=O)CCC(=O)N1CCCC(CNC(=O)c2ccc(-c3ccccc3)cc2)C1` (centres undefined)?
DT40 TDP1 no CPT: inconclusive; HT1080 IDH1KD tx: 6%; KB-3-1 cytotox: inactive; HT1080-NT tox: -4%; KB-V1 cytotox: inconclusive; DT40 TDP1 CPT: inconclusive

How did Cn1nccc1-c1ccc(C(=O)Nc2cccc(NS(C)(=O)=O)c2)c2occc12 do in these assays?
DT40 TDP1 no CPT: 26µM*; HT1080 IDH1KD tx: -8%; KB-3-1 cytotox: inactive; HT1080-NT tox: -9%; KB-V1 cytotox: inactive; DT40 TDP1 CPT: inconclusive

What do the screens show for `O=C(O)c1ccccc1Nc1ccccc1`?
DT40 TDP1 no CPT: inconclusive; HT1080 IDH1KD tx: -4%; KB-3-1 cytotox: inactive; HT1080-NT tox: -7%; KB-V1 cytotox: inactive; DT40 TDP1 CPT: 21µM*!

How did COc1ccc(CCN2C(=O)CSC2c2cccc([N+](=O)[O-])c2)cc1OC (centres undefined) do in these assays?
DT40 TDP1 no CPT: inconclusive; HT1080 IDH1KD tx: -13%; KB-3-1 cytotox: inactive; HT1080-NT tox: -10%; KB-V1 cytotox: inactive; DT40 TDP1 CPT: inconclusive

What do the screens show for `Cc1ccc(N2CCN(/N=C/C3=C(N4CCOCC4)C(=C\c4ccccc4)/CC3)CC2)cc1`?
DT40 TDP1 no CPT: 8%; HT1080 IDH1KD tx: 4%; KB-3-1 cytotox: inactive; HT1080-NT tox: -2%; KB-V1 cytotox: inactive; DT40 TDP1 CPT: -16%

What do the screens show for `NC(CCc1ccccc1)c1csc(NC(=O)NCCc2ccccc2)n1` (centres undefined)?
DT40 TDP1 no CPT: inconclusive; HT1080 IDH1KD tx: 16µM*; KB-3-1 cytotox: inconclusive; HT1080-NT tox: 16µM*; KB-V1 cytotox: inconclusive; DT40 TDP1 CPT: 23µM*

Results for Cn1c(N/N=C/c2cc3ccccc3nc2Cl)nc2ccccc21 ?
DT40 TDP1 no CPT: 2.6µM*; HT1080 IDH1KD tx: inconclusive; KB-3-1 cytotox: inconclusive; HT1080-NT tox: inconclusive; KB-V1 cytotox: inconclusive; DT40 TDP1 CPT: 3.3µM*

How did C[C@@H]1CN([C@H](C)CO)C(=O)CCCn2cc(nn2)CO[C@H]1CN(C)S(=O)(=O)c1ccccc1 do in these assays?
DT40 TDP1 no CPT: 17%; HT1080 IDH1KD tx: 3%; KB-3-1 cytotox: inactive; HT1080-NT tox: 5%; KB-V1 cytotox: inactive; DT40 TDP1 CPT: 16%

How did O=c1c2ccccc2nc(/C=C/c2ccc([N+](=O)[O-])cc2)n1CCCO do in these assays?
DT40 TDP1 no CPT: 21µM*; HT1080 IDH1KD tx: -11%; KB-3-1 cytotox: inconclusive; HT1080-NT tox: 1%; KB-V1 cytotox: 21µM*; DT40 TDP1 CPT: inconclusive

Results for Cc1cc(C(=O)C(C)Sc2cccc[n+]2[O-])c(C)n1-c1ccc(Cl)cc1 (centres undefined) ?
DT40 TDP1 no CPT: 2.9µM*; HT1080 IDH1KD tx: 23µM*; KB-3-1 cytotox: inconclusive; HT1080-NT tox: inconclusive; KB-V1 cytotox: 21µM*; DT40 TDP1 CPT: 2.9µM*

Results for O=C(NCc1cccs1)c1ccc2c(c1)sc1nc(-c3ccc(F)cc3)cn12 ?
DT40 TDP1 no CPT: inconclusive; DT40 TDP1 CPT: -20%
